# Assay results: PubChem BioAssay AID1159580 (chemical genetic matrix, 2015)
# The whole screen tested about 5,500 compounds, of which about 2,000 (36%) were called active. About 18% were inconclusive and are not listed. Some of the results follow. Unmarked numbers belong to inactive results. No stated cut-off is given here; in the data, active means normalized growth mostly below about 0.91 (no sharp cut-off); inconclusive means no clear call, values can overlap the other calls; inactive means mostly above about 0.92.
# Assay: chemical genetic growth profiling, strain panel (AID 1159580);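 further: tested at 20 µM; growth read once vehicle control cultures reached saturation at 30 °C; 1 = growth at the plate median or of vehicle wells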
# Conditions: growth OD
smiles,measurement,setting,value
COc1cc(OC)c2c(=O)c(O)c(-c3ccc(OC)c(OC)c3)oc2c1,normalized growth,"S. cerevisiae deletion strains, locus YKL009W, strain mrt4, stronger effect = lower value",1.45 [resistant] (active)
same,normalized growth,"S. cerevisiae deletion strains, locus YKL068W, stronger effect = lower value",0.994
same,normalized growth,"S. cerevisiae deletion strains, locus YKL085W, strain MDH1 (second series), stronger effect = lower value",1.05
same,normalized growth,"S. cerevisiae deletion strains, locus YKL085W, strain MDH1, stronger effect = lower value",1.05
same,normalized growth,"S. cerevisiae deletion strains, locus YKL160W, strain elf1, stronger effect = lower value",0.922
same,normalized growth,"S. cerevisiae deletion strains, locus YKL190W, strain CNB1, stronger effect = lower value",0.202 (active)
same,normalized growth,"S. cerevisiae deletion strains, locus YKR001C, strain vps1, stronger effect = lower value",0.738 (active)
same,normalized growth,"S. cerevisiae deletion strains, locus YKR026C, strain gcn3, stronger effect = lower value",0.959
same,normalized growth,"S. cerevisiae deletion strains, locus YKR091W, strain srl3, stronger effect = lower value",0.953
same,normalized growth,"S. cerevisiae deletion strains, locus YLL001W, strain dnm1, stronger effect = lower value",0.906
same,normalized growth,"S. cerevisiae deletion strains, locus YLL026W, stronger effect = lower value",0.972
same,normalized growth,"S. cerevisiae deletion strains, locus YLL041C, strain sdh2, stronger effect = lower value",0.933
same,normalized growth,"S. cerevisiae deletion strains, locus YLR027C, strain aat2, stronger effect = lower value",0.92 (active)
same,normalized growth,"S. cerevisiae deletion strains, locus YLR039C, strain RIC1, stronger effect = lower value",0.227 (active)
same,normalized growth,"S. cerevisiae deletion strains, locus YLR058C, strain SHM2, stronger effect = lower value",0.295 (active)
same,normalized growth,"S. cerevisiae deletion strains, locus YLR102C, strain apc9, stronger effect = lower value",0.929
same,normalized growth,"S. cerevisiae deletion strains, locus YLR113W, strain HOG1, stronger effect = lower value",0.944
same,normalized growth,"S. cerevisiae deletion strains, locus YLR221C, strain rsa3, stronger effect = lower value",0.865 (active)
same,normalized growth,"S. cerevisiae deletion strains, locus YLR258W, strain gsy2, stronger effect = lower value",0.917
same,normalized growth,"S. cerevisiae deletion strains, locus YLR262C, strain YPT6 (second series), stronger effect = lower value",0.655 (active)
same,normalized growth,"S. cerevisiae deletion strains, locus YLR262C, strain YPT6, stronger effect = lower value",0.374 (active)
same,normalized growth,"S. cerevisiae deletion strains, locus YLR268W, strain sec22, stronger effect = lower value",0.558 (active)
same,normalized growth,"S. cerevisiae deletion strains, locus YLR320W, strain mms22, stronger effect = lower value",0.853 (active)
same,normalized growth,"S. cerevisiae deletion strains, locus YLR342W, strain FKS1 (second series), stronger effect = lower value",0.341 (active)
same,normalized growth,"S. cerevisiae deletion strains, locus YLR342W, strain FKS1, stronger effect = lower value",0.875 (active)
same,normalized growth,"S. cerevisiae deletion strains, locus YLR357W, strain rsc2, stronger effect = lower value",0.705 (active)
same,normalized growth,"S. cerevisiae deletion strains, locus YLR370C, strain arc18, stronger effect = lower value",0.967
same,normalized growth,"S. cerevisiae deletion strains, locus YLR371W, strain rom2, stronger effect = lower value",0.645 (active)
same,normalized growth,"S. cerevisiae deletion strains, locus YLR384C, strain iki3, stronger effect = lower value",0.942
same,normalized growth,"S. cerevisiae deletion strains, locus YLR418C, strain cdc73, stronger effect = lower value",0.559 (active)
same,normalized growth,"S. cerevisiae deletion strains, locus YML016C, strain PPZ1, stronger effect = lower value",0.155 (active)
same,normalized growth,"S. cerevisiae deletion strains, locus YML032C, strain rad52, stronger effect = lower value",0.91
same,normalized growth,"S. cerevisiae deletion strains, locus YML120C, strain ndi1, stronger effect = lower value",0.948
same,normalized growth,"S. cerevisiae deletion strains, locus YML124C, strain tub3, stronger effect = lower value",0.845 (active)
same,normalized growth,"S. cerevisiae deletion strains, locus YMR058W, strain fet3, stronger effect = lower value",0.35 (active)
same,normalized growth,"S. cerevisiae deletion strains, locus YMR078C, strain ctf18, stronger effect = lower value",0.957
same,normalized growth,"S. cerevisiae deletion strains, locus YMR125W, strain sto1, stronger effect = lower value",0.982
same,normalized growth,"S. cerevisiae deletion strains, locus YMR129W, stronger effect = lower value",0.954
same,normalized growth,"S. cerevisiae deletion strains, locus YMR205C, strain PFK2, stronger effect = lower value",0.696 (active)
same,normalized growth,"S. cerevisiae deletion strains, locus YMR223W, strain ubp8, stronger effect = lower value",0.759 (active)
same,normalized growth,"S. cerevisiae deletion strains, locus YMR231W, strain pep5, stronger effect = lower value",0.973
same,normalized growth,"S. cerevisiae deletion strains, locus YMR307W, strain GAS1, stronger effect = lower value",0.381 (active)
same,normalized growth,"S. cerevisiae deletion strains, locus YNL067W, strain RPL9B, stronger effect = lower value",0.438 (active)
same,normalized growth,"S. cerevisiae deletion strains, locus YNL071W, strain lat1, stronger effect = lower value",0.975
same,normalized growth,"S. cerevisiae deletion strains, locus YNL153C, strain GIM3, stronger effect = lower value",0.446 (active)
same,normalized growth,"S. cerevisiae deletion strains, locus YNL183C, strain NPR1, stronger effect = lower value",0.941
same,normalized growth,"S. cerevisiae deletion strains, locus YNL209W, strain ssb2, stronger effect = lower value",0.572 (active)
same,normalized growth,"S. cerevisiae deletion strains, locus YNL233W, strain BNI4, stronger effect = lower value",0.601 (active)
same,normalized growth,"S. cerevisiae deletion strains, locus YNL248C, strain rpa49, stronger effect = lower value",0.951
same,normalized growth,"S. cerevisiae deletion strains, locus YNL250W, strain rad50, stronger effect = lower value",1.01
same,normalized growth,"S. cerevisiae deletion strains, locus YNL271C, strain bni1, stronger effect = lower value",0.922
same,normalized growth,"S. cerevisiae deletion strains, locus YNL298W, strain CLA4, stronger effect = lower value",0.975
same,normalized growth,"S. cerevisiae deletion strains, locus YNL307C, strain MCK1, stronger effect = lower value",0.893 (active)
same,normalized growth,"S. cerevisiae deletion strains, locus YNL322C, strain KRE1 (second series), stronger effect = lower value",0.961
same,normalized growth,"S. cerevisiae deletion strains, locus YNR049C, strain mso1, stronger effect = lower value",0.968
same,normalized growth,"S. cerevisiae deletion strains, locus YNR052C, strain pop2, stronger effect = lower value",0.761 (active)
same,normalized growth,"S. cerevisiae deletion strains, locus YOL012C, strain htz1",0.232
same,normalized growth,"S. cerevisiae deletion strains, locus YOL147C, strain pex11, stronger effect = lower value",0.813 (active)
same,normalized growth,"S. cerevisiae deletion strains, locus YOR001W, strain rrp6, stronger effect = lower value",0.922
same,normalized growth,"S. cerevisiae deletion strains, locus YOR061W, strain CKA2, stronger effect = lower value",0.285 (active)
same,normalized growth,"S. cerevisiae deletion strains, locus YOR069W, strain VPS5, stronger effect = lower value",0.458 (active)
same,normalized growth,"S. cerevisiae deletion strains, locus YOR070C, strain gyp1, stronger effect = lower value",0.968
same,normalized growth,"S. cerevisiae deletion strains, locus YOR080W, strain dia2, stronger effect = lower value",0.942
same,normalized growth,"S. cerevisiae deletion strains, locus YOR083W, strain WHI5, stronger effect = lower value",0.884 (active)
same,normalized growth,"S. cerevisiae deletion strains, locus YOR106W, strain vam3, stronger effect = lower value",0.616 (active)
same,normalized growth,"S. cerevisiae deletion strains, locus YOR136W, strain idh2, stronger effect = lower value",0.871 (active)
same,normalized growth,"S. cerevisiae deletion strains, locus YOR144C, strain elg1, stronger effect = lower value",0.788 (active)
same,normalized growth,"S. cerevisiae deletion strains, locus YOR184W, strain ser1, stronger effect = lower value",0.683 (active)
same,normalized growth,"S. cerevisiae deletion strains, locus YOR231W, strain MKK1, stronger effect = lower value",0.991
same,normalized growth,"S. cerevisiae deletion strains, locus YOR265W, strain rbl2, stronger effect = lower value",0.94
same,normalized growth,"S. cerevisiae deletion strains, locus YOR270C, strain vph1, stronger effect = lower value",0.716 (active)
same,normalized growth,"S. cerevisiae deletion strains, locus YOR290C, strain snf2, stronger effect = lower value",0.817 (active)
same,normalized growth,"S. cerevisiae deletion strains, locus YOR316C, strain cot1, stronger effect = lower value",0.938
same,normalized growth,"S. cerevisiae deletion strains, locus YPL051W, strain arl3, stronger effect = lower value",0.763 (active)
same,normalized growth,"S. cerevisiae deletion strains, locus YPL078C, strain atp4, stronger effect = lower value",0.958
same,normalized growth,"S. cerevisiae deletion strains, locus YPL106C, strain sse1, stronger effect = lower value",0.784 (active)
same,normalized growth,"S. cerevisiae deletion strains, locus YPL240C, strain hsp82, stronger effect = lower value",0.92 (active)
same,normalized growth,"S. cerevisiae deletion strains, locus YPL241C, strain CIN2, stronger effect = lower value",0.506 (active)
same,normalized growth,"S. cerevisiae deletion strains, locus YPL256C, strain CLN2, stronger effect = lower value",0.969
same,normalized growth,"S. cerevisiae deletion strains, locus YPR119W, strain clb2, stronger effect = lower value",0.97
same,normalized growth,"S. cerevisiae deletion strains, locus YPR141C, strain kar3, stronger effect = lower value",0.996
same,normalized growth,"S. cerevisiae deletion strains, locus YPR163C, strain tif3, stronger effect = lower value",0.838 (active)
same,normalized growth,"S. cerevisiae deletion strains, locus YPR167C, strain met16, stronger effect = lower value",0.78 (active)
same,normalized growth,"S. cerevisiae deletion strains, strain wtn01, stronger effect = lower value",0.66 (active)
same,normalized growth,"S. cerevisiae strains, strain wild type, stronger effect = lower value",0.102 (active)
